For test [1], the target named is bovine Estrogen Receptor (ER), ESR1 (gene 407238) (UniProt P49884). The test can be described thus: NVS_NR_bER: NovaScreen (NVS) Nuclear Receptor Binding Assay for bovine Estrogen Receptor (ER) (AID 2283345).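 Note: actives lower the bound radioligand count which means they displace the ER ligand.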 In a few lines:
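Bovine uterine membranes; tritiated or iodinated radioligand; competitive displacement; 18 h; scintillation read; DMSO negative control; 25 uM duplicates, then concentration series for actives.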

Test [2] has as its target Estrogen receptor (Homo sapiens) (UniProt P03372). The test can be described thus: NVS_NR_hER: NovaScreen (NVS) Nuclear Receptor Binding Assay for human Estrogen Receptor (ER) (AID 2283348). In a few lines:
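Scintillation signal from bound radioligand was measured 18 hours after chemical addition to cell-free MCF7 protein extracts, with DMSO as baseline. Activity was scored as signal loss; compounds ran first at 25 uM in duplicate.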

The nature of test [3]: TOX21_p53_BLA_p2_viability: Viability Assessment in the Tox21 HCT-116 p53 Agonism Beta-lactamase Assay, Phase 2 (AID 2283591).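 Note: compound exposure lasted 16 h at 37 °C; actives lower the ATP signal meaning cytotoxicity.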 In a few lines:
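Cytotoxicity readout: CellTiter-Glo ATP luminescence, 30 min at room temperature, after the beta-lactamase read. Cells were HCT116 exposed 16 h at 37C to compounds pin-transferred at 217-fold dilution from DMSO stocks.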

Test [4] concerns the target Cellular tumor antigen p53 (Homo sapiens) (UniProt P04637). The test can be described thus: TOX21_p53_BLA_p2_ratio: Tox21 HCT-116 p53 Agonism Beta-lactamase Assay, Ratio, Phase 2 (AID 2283592). In outline: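 In this cell-based reporter format, HCT116 cells were dosed with chemicals delivered from DMSO by 217-fold dilution and incubated 16 h at 37C. Emission at 460 and 530 nm after 2 h CCF4-AM loading provided the ratio, fitted upward versus DMSO.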

Test [5] can be described thus: TOX21_p53_BLA_p3_viability: Viability Assessment in the Tox21 HCT-116 p53 Agonism Beta-lactamase Assay, Phase 3 (AID 2283593).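 Note: cells exposed to compound for 16 h before reading.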 In a few lines:
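Cellular ATP was quantified by CellTiter-Glo luminescence, read after 30 min at room temperature. Beforehand, HCT116 cells (4000/well) received compound 5 h post-seeding, 217-fold diluted from DMSO, then incubated 16 h at 37C.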

The target in test [6] is Cellular tumor antigen p53 (Homo sapiens) (UniProt P04637). Put plainly: TOX21_p53_BLA_p3_ratio: Tox21 HCT-116 p53 Agonism Beta-lactamase Assay, Ratio, Phase 3 (AID 2283596). In outline:
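HCT116 p53-bla cells (4000/well) given compound in DMSO (217-fold dilution) after 5 h, incubated 16 h at 37C. CCF4-AM substrate 2 h at room temperature; 460/530 nm emission ratio, gain fitted against DMSO.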

Test [7] has the same target. Put plainly: TOX21_p53_BLA_p5_ratio: Tox21 HCT-116 p53 Agonism Beta-lactamase Assay, Ratio, Phase 5 (AID 2283599). In outline:
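Beta-lactamase reporter ratio (blue 460 nm over green 530 nm, 405 nm excitation) after 2 h CCF4-AM loading, in HCT-116 cells exposed 16 h at 37 C to compounds pinned at 217-fold dilution. Increases relative to DMSO baseline scored.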

A short description of test [8]: TOX21_p53_BLA_p5_viability: Viability Assessment in the Tox21 HCT-116 p53 Agonism Beta-lactamase Assay, Phase 5 (AID 2283600). In outline: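 Compounds, pinned from DMSO at 217-fold dilution, were left on the cells for 16 h. The viability endpoint was ATP content measured by CellTiter-Glo luminescence, where falling signal reflects cytotoxicity.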
In test [9] the target is Cellular tumor antigen p53 (Homo sapiens) (UniProt P04637). Put plainly: TOX21_p53_BLA_p4_ratio: Tox21 HCT-116 p53 Agonism Beta-lactamase Assay, Ratio, Phase 4 (AID 2283601). In outline: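 Signal is the blue/green (460nm/530nm) ratio of cleaved versus uncleaved CCF4-AM substrate, read after 2 h substrate loading. Cells were HCT116 carrying the p53-responsive beta-lactamase reporter, dosed 16 h at 37C, 5% CO2; CellTiter-Glo measured in parallel.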
Cellular tumor antigen p53 (Homo sapiens), sequence (P04637 whole entry, looked up): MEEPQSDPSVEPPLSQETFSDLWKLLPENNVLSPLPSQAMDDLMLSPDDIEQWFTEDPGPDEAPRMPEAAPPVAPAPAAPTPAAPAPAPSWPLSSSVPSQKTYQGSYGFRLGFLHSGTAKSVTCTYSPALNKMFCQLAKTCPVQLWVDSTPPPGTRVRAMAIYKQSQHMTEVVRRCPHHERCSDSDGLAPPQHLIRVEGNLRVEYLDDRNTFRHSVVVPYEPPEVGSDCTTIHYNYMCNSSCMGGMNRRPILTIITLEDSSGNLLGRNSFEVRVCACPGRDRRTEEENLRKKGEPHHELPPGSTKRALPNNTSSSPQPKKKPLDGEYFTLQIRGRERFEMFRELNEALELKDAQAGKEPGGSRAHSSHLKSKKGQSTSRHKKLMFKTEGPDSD

Test [10] is described as follows: CCTE_Harrill_HTTr_Viability_MCF7: CCTE's 6-hour Cell Viability Assessment for the High-Throughput Transcriptomics (HTTr) Platform, in MCF-7 cells cultured in DMEM + 10% fetal bovine serum, Harrill Lab (AID 2284010; active = hit-call score of the fitted dose curve at least 0.9, where 1 is the maximum; inactive = score below 0.9). In a few lines: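 Membrane integrity was scored by high-content imaging of propidium iodide dye exclusion after a 6 h exposure across an eight-point dilution series. Data were fitted bidirectionally relative to DMSO as negative control and baseline.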

The nature of test [11]: CCTE_Harrill_HTTr_Apoptosis_MCF7: CCTE's 6-hour Apoptosis Assessment for the High-Throughput Transcriptomics (HTTr) Platform, in MCF-7 cells cultured in DMEM + 10% fetal bovine serum, Harrill Lab (AID 2284011; active = hit-call score of the fitted dose curve at least 0.9, where 1 is the maximum; inactive = score below 0.9). In outline:
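Read-out: CellEvent Caspase 3/7 Green signal by high content imaging, gain-of-signal indicating apoptosis. MCF-7 cells, DMEM + 10% FBS, eight-point dilution series, 6 h exposure. Curves fitted bidirectionally relative to DMSO negative control.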

Test [12] deals with CCAAT/enhancer-binding protein beta (Homo sapiens) (UniProt P17676). Put plainly: ATG_C_EBP_CIS: Attagene CIS-FACTORIAL HepG2 Assay for human CCAAT/Enhancer Binding Protein (C/EBP) beta (AID 2282927; active = hit-call score of the fitted dose curve at least 0.9, where 1 is the maximum; inactive = score below 0.9). As to conditions: HepG2 Attagene cis-factorial transcription factor reporter; actives raise or lower the signal. In a few lines: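 Changes in reporter mRNA, rather than exogenous chimeric receptor activity, reflect native C/EBP signalling in transfected HepG2 cells dosed for 24 h; transcripts are detected by RT-PCR and capillary electrophoresis.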
CCAAT/enhancer-binding protein beta (Homo sapiens), sequence (P17676 whole entry, looked up): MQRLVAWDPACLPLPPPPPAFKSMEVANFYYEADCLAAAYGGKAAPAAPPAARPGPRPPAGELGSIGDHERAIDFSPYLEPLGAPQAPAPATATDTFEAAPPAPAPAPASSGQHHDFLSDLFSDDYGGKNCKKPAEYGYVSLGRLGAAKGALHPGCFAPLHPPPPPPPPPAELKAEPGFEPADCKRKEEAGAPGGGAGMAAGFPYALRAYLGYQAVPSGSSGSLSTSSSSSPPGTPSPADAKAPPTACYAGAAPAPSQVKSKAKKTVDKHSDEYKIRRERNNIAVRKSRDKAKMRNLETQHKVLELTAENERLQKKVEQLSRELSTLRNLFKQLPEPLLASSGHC

Test [13] in a line: ATG_CMV_CIS: Attagene CIS-FACTORIAL HepG2 Assay for human CMV (Internal Marker) (AID 2282928; active = hit-call score of the fitted dose curve at least 0.9, where 1 is the maximum; inactive = score below 0.9;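 note: endpoint acts as a background internal control marker rather than a target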). As to conditions: HepG2 CMV promoter reporter, transcription factor profiling; actives raise or lower the signal. In outline: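 Endogenous transcription factor activity read in HepG2 via transfected cis-promoter reporter units. After 24 h dosing, reporter mRNA measured by RT-PCR/capillary electrophoresis; gain or loss of signal fit relative to DMSO.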

A short description of test [14]: ATG_AP_2_CIS: Attagene CIS-FACTORIAL HepG2 Assay for human Activator Protein 2 (AP-2) (AID 2282932; active = hit-call score of the fitted dose curve at least 0.9, where 1 is the maximum; inactive = score below 0.9). As to conditions: HepG2 AP-2 cis-reporter, Attagene transcription factor profiling; actives raise or lower the signal. In a few lines: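 Step one: transient transfection of HepG2 with reporter transcription units. Step two: 24 h chemical exposure. Step three: RNA extraction, RT-PCR, labelled fragment analysis by capillary electrophoresis; DMSO serves as baseline.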

The nature of test [15]: ATG_BRE_CIS: Attagene CIS-FACTORIAL HepG2 Assay for human Bone Morphogenetic Protein (BMP) Response Element (BRE) (AID 2282933; active = hit-call score of the fitted dose curve at least 0.9, where 1 is the maximum; inactive = score below 0.9). Particulars: HepG2 BMP response element reporter, Attagene transcription factor profiling; actives raise or lower the signal. In a few lines: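 Gain- or loss-of-signal was derived by bidirectional fitting against DMSO controls. The signal came from reporter mRNA, measured by RT-PCR and capillary electrophoresis, in HepG2 cells transiently carrying multiple reporter units and dosed for 24 h.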

In test [16] the target is Transcription factor E2F1 (Homo sapiens) (UniProt Q01094). Put plainly: ATG_E2F_CIS: Attagene CIS-FACTORIAL HepG2 Assay for human E2F Transcription Factor 1 (AID 2282935; active = hit-call score of the fitted dose curve at least 0.9, where 1 is the maximum; inactive = score below 0.9). Particulars: HepG2 Attagene cis-reporter, E2F reporter RNA transcripts; actives raise or lower the signal. In a few lines:
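Total RNA from 24 h-treated, reporter-transfected HepG2 cells undergoes DNase I treatment, oligo(dT) reverse transcription, PCR and 6-FAM primer extension before capillary electrophoresis.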

Test [17] can be described thus: ATG_E_Box_CIS: Attagene CIS-FACTORIAL HepG2 Assay for human Enhancer Box (E-box) (AID 2282936; active = hit-call score of the fitted dose curve at least 0.9, where 1 is the maximum; inactive = score below 0.9). As to conditions: HepG2 E-box cis-reporter transcription, actives raise or lower the signal. In a few lines:
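DMSO served as negative control and baseline for bidirectional fitting. Human hepatoma HepG2 cells, transiently transfected with cis-reporter constructs, were dosed 24 h; reporter mRNA read by RT-PCR and capillary electrophoresis.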

A short description of test [18]: ATG_M_61_CIS: Attagene CIS-FACTORIAL HepG2 Assay for M61 Transcription Factor (Internal Marker) (AID 2282937; active = hit-call score of the fitted dose curve at least 0.9, where 1 is the maximum; inactive = score below 0.9). Particulars: HepG2 Attagene CIS-FACTORIAL M61 internal marker reporter; actives raise or lower the signal. In a few lines: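 Transfect HepG2 with MRTUs; dose 24 h; isolate RNA; reverse-transcribe with DNase I treatment; PCR-amplify, FAM-label and cut with HpaI for 2 h at 37 C; resolve by CE. Bidirectional fitting against DMSO.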

Test [19] in a line: ATG_EGR_CIS: Attagene CIS-FACTORIAL HepG2 Assay for human Early Growth Response 1 (EGR1) (AID 2282938; active = hit-call score of the fitted dose curve at least 0.9, where 1 is the maximum; inactive = score below 0.9). As to conditions: HepG2 Attagene CIS-FACTORIAL EGR reporter mRNA; actives raise or lower the signal. In a few lines:
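After a 24 h treatment of transiently transfected HepG2 cells, total RNA was reverse-transcribed and reporter sequences PCR-amplified, labelled and run on capillary electrophoresis. Reporters sit under cis-regulatory promoters sensing endogenous factors.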

A short description of test [20]: TOX21_p53_BLA_p4_viability: Viability Assessment in the Tox21 HCT-116 p53 Agonism Beta-lactamase Assay, Phase 4 (AID 2283597).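 Note: hits lower the luminescence signal meaning cytotoxicity.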 In a few lines:
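We seeded HCT116 p53 reporter cells at 4000/well and waited 5 h. We then added compounds in DMSO at a 217-fold dilution and incubated for 16 h. Viability was read as CellTiter-Glo luminescence after 30 min at RT.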

We go through 8 compounds from PubChem BioAssay (EPA / NIEHS).

Several values for one entry are separate records, joined by “and”; a condition that tells them apart may be missing. Equal values may be shown once. Results filed as inconclusive are left out. More than one record can exist for a structure, and the calls need not agree. Activity calls are given as the source filed them. Rule for the calls, unless noted: active = hit-call score of the fitted dose curve at least 0.9, where 1 is the maximum; inconclusive = response in the unintended direction; inactive = score below 0.9.

bovine Estrogen Receptor (ER), ESR1 (gene 407238), sequence (P49884 whole entry, looked up): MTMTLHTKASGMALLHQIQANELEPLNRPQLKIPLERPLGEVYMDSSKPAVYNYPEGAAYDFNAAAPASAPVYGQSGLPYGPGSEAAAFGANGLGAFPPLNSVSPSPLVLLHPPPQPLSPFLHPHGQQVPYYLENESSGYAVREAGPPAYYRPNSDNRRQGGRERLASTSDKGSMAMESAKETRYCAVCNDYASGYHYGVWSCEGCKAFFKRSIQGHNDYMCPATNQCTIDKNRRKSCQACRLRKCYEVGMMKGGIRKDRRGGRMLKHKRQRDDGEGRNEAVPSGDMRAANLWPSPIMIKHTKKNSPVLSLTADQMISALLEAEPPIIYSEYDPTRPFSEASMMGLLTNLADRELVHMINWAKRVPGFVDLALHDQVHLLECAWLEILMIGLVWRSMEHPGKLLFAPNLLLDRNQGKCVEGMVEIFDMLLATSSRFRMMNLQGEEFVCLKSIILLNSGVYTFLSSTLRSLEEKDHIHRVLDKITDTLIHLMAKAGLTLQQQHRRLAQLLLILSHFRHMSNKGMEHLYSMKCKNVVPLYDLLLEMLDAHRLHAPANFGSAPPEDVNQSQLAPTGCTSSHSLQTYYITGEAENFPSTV
Estrogen receptor (Homo sapiens), sequence (P03372 whole entry, looked up): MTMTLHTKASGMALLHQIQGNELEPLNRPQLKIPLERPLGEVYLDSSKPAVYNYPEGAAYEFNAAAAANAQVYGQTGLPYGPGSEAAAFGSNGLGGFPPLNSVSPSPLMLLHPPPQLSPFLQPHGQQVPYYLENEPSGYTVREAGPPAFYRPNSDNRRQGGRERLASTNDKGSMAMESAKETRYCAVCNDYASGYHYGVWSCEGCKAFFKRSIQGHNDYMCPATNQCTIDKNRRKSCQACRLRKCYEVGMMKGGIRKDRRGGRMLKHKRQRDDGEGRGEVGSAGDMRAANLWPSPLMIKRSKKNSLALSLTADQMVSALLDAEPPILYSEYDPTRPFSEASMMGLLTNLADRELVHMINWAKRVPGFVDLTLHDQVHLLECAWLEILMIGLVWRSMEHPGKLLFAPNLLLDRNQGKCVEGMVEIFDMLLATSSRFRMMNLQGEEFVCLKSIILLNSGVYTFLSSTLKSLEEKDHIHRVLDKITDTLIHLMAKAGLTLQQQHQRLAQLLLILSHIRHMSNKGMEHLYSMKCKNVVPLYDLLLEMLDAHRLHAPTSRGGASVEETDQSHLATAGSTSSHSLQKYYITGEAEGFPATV
Transcription factor E2F1 (Homo sapiens), sequence (Q01094 whole entry, looked up): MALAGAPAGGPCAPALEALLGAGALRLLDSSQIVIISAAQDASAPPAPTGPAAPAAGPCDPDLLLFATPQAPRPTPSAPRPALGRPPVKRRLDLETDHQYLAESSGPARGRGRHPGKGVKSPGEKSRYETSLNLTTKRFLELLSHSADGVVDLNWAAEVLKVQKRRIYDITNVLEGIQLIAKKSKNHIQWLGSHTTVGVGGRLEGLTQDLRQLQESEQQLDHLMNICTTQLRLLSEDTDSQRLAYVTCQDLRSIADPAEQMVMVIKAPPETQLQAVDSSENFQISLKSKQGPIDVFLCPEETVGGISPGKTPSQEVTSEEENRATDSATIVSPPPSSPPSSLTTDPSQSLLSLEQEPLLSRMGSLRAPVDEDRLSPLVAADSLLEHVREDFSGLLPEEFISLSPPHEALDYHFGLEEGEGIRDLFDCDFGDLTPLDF

On to `CC(=O)O[C@]1(C(C)=O)CC[C@H]2[C@@H]3C=C(C)C4=CC(=O)CC[C@]4(C)[C@H]3CC[C@@]21C`, for which the outcome in test [1], in test [2], in test [3], in test [4], in [5] and in [6] was inactive. Besides, the outcome in test [7], in [8], in test [9], in [10] and in test [11] was inactive.

On to `CC(C)CC(=O)CC(C)C`, for which the outcome in test [12], in test [13], in [14], in [15], in test [16] and in test [17] was inactive. The result in test [18], in test [19], in test [3], in test [4], in test [5] and in test [6] was inactive. The outcome in test [20], in test [7], in [8], in test [9], in [10] and in test [11] was inactive.

Consider `Nc1nc(N)c2nc(-c3ccccc3)c(N)nc2n1`, for which the compound was classed as inactive in [1], in test [2], in test [3], in [4], in test [5] and in test [6]. Moreover, the result in test [20], in test [8], in test [10] and in test [11] was inactive. Further, the concentration at half-maximal activity (AC50) (in general, the midpoint of the concentration-response curve, whichever way the signal moves) was 85.6 µM (active) in test [3]; 32.3 µM (active) and 16.7 µM (active) in test [4]; 33.5 µM (active) in test [6]; 17.5 µM (active) and 38.9 µM (active) and 28 µM (active) in test [7]; 26.9 µM (active) and 21.1 µM (active) and 29.1 µM (active) in test [9].

With `COc1ccccc1Oc1c(NS(=O)(=O)c2ccc(C(C)(C)C)cc2)nc(-c2ncccn2)nc1OCCO`, the outcome in test [3], in [4], in [5], in test [7], in test [10] and in test [11] was inactive.

For the compound `CCCCCCOC(=O)CCCCCCCC(=O)OCCCCCC`, the result in test [12], in test [13], in [14], in test [15], in [16] and in test [17] was inactive. Moreover, the outcome in test [18] and in test [19] was inactive.

On to `Oc1ccc(Oc2ccccc2)cc1`, for which the result in [12], in test [14], in test [15], in test [16], in test [17] and in test [18] was inactive. In addition, the compound was called inactive in test [19], in test [3], in test [5], in [6], in test [20] and in [7]. In [9], the result was inactive. Further, the AC50 in test [13] was 44.9 µM (active); in test [1] it was 11 µM (active); in [2], 6.92 µM (active); in test [4], 45 µM (active).

`CCCC[N+]1(C)CCCC1`: the outcome in [12], in [13], in test [14], in [15], in test [16] and in test [17] was inactive. Also, the outcome in test [18] and in test [19] was inactive.

Turning to `COc1cc(CNC(=O)CCCC/C=C/C(C)C)ccc1O`, the compound was called inactive in test [3], in test [4], in test [5], in [6], in test [20] and in test [7]. The result in test [8], in [9], in test [10] and in [11] was inactive.
